Results as given in the supplement of paper PMC4022240.
± gives the standard deviation.

Columns and labels:
Experiment in all cases: peptide microarray binding signal (635 nm), min-max normalized on array (fraction of array maximum); higher = stronger binding
[1] = biological target: T1, HaloTag-ATRX ADD domain (163-292)
T1 chain: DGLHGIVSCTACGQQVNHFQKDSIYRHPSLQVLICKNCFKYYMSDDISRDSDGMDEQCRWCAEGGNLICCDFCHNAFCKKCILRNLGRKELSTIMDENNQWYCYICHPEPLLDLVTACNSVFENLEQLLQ
Summary of the method: (§1)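 Arrays carried histone 13-mer peptide–cellulose conjugates printed in triplicate on nitrocellulose alongside a Cy3 tracer. After overnight blocking at 4°C, they were incubated for 1 h at 4°C with biotin-labelled HaloTag reader fusions (10 nM to 1 μM) plus streptavidin-Alexa Fluor 647, or with rabbit histone antibodies (1:10,000 to 1:2,000) plus anti-rabbit Alexa 647. Scanning on an Axon GenePix 4000B used 635 nm for signal and 532 nm for misprints. The binding signal reported is each triplicate's mean spot intensity after per-library min-max scaling.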

[2] = biological target: HaloTag-ING2 PHD (mouse Ing2 200-280)
Summary of the method: as §1

[3] = biological target: anti-H3K4me3 antibody ab8580
Summary of the method: as §1

[4] = biological target: anti-H3K9me3 antibody ab8898
Summary of the method: as §1

[5] = peptide region: H4 1-13, peptide modifications: H4S1ph H4K12ac, binder concentration: 1:2,000 dilution
[6] = peptide region: H4 1-13, peptide modifications: H4S1ph H4K12ac, binder concentration: 1:10,000 dilution
[7] = peptide region: H4 1-13, peptide modifications: H4R3cit, binder concentration: 1:2,000 dilution
[8] = peptide region: H4 1-13, peptide modifications: H4R3cit, binder concentration: 1:10,000 dilution
[9] = peptide region: H4 1-13, peptide modifications: H4K5ac, binder concentration: 1:2,000 dilution
[10] = peptide region: H4 1-13, peptide modifications: H4K5ac, binder concentration: 1:10,000 dilution
[11] = peptide region: H4 1-13, peptide modifications: H4S1ph, binder concentration: 1:2,000 dilution
[12] = peptide region: H4 1-13, peptide modifications: H4S1ph, binder concentration: 1:10,000 dilution
[13] = peptide region: H4 8-19, binder concentration: 1:2,000 dilution
[14] = peptide region: H4 8-19, binder concentration: 1:10,000 dilution
[15] = peptide region: H4 1-13, peptide modifications: H4S1ph H4R3me1, binder concentration: 1:2,000 dilution
[16] = peptide region: H4 1-13, peptide modifications: H4S1ph H4R3me1, binder concentration: 1:10,000 dilution
[17] = peptide region: H4 1-13, peptide modifications: H4R3me2s, binder concentration: 1:2,000 dilution
[18] = peptide region: H4 1-13, peptide modifications: H4R3me2s, binder concentration: 1:10,000 dilution
[19] = peptide region: H4 1-13, peptide modifications: H4S1ph H4R3cit, binder concentration: 1:2,000 dilution
[20] = peptide region: H4 1-13, peptide modifications: H4S1ph H4R3cit, binder concentration: 1:10,000 dilution
[21] = peptide region: H4 1-13, peptide modifications: H4R3me1, binder concentration: 1:2,000 dilution
[22] = peptide region: H4 1-13, peptide modifications: H4R3me1, binder concentration: 1:10,000 dilution
[23] = peptide region: H4 1-13, peptide modifications: H4K12ac, binder concentration: 1:2,000 dilution
[24] = peptide region: H4 1-13, peptide modifications: H4K12ac, binder concentration: 1:10,000 dilution

SGRGKGGKGLGKG [H4 1-13 Sph G R G K G G K G L G Kac G]
peptide microarray binding signal ([1]; peptide region: H4 1-13, peptide modifications: H4S1ph H4K12ac, binder concentration: 50 nM): 0.00392 ± 0.00035
peptide microarray binding signal ([1]; peptide region: H4 1-13, peptide modifications: H4S1ph H4K12ac, binder concentration: 500 nM): 0.0105 ± 0.00038
peptide microarray binding signal ([2]; peptide region: H4 1-13, peptide modifications: H4S1ph H4K12ac, binder concentration: 10 nM): 0.00269 ± 6.6e-05
peptide microarray binding signal ([2]; peptide region: H4 1-13, peptide modifications: H4S1ph H4K12ac, binder concentration: 100 nM): 0.00893 ± 0.00049
peptide microarray binding signal [3, 5]: 0.000378 ± 1e-05
peptide microarray binding signal [3, 6]: 0.000742 ± 1.3e-05
peptide microarray binding signal [4, 5]: 0.000649 ± 0.00018
peptide microarray binding signal [4, 6]: 0.00075 ± 7.9e-06

SGRGKGGKGLGKG [H4 1-13 S G Rcit G K G G K G L G K G]
peptide microarray binding signal ([1]; peptide region: H4 1-13, peptide modifications: H4R3cit, binder concentration: 50 nM): 0.00524 ± 0.00048
peptide microarray binding signal ([1]; peptide region: H4 1-13, peptide modifications: H4R3cit, binder concentration: 500 nM): 0.0149 ± 0.00041
peptide microarray binding signal ([2]; peptide region: H4 1-13, peptide modifications: H4R3cit, binder concentration: 10 nM): 0.00209 ± 0.00016
peptide microarray binding signal ([2]; peptide region: H4 1-13, peptide modifications: H4R3cit, binder concentration: 100 nM): 0.00468 ± 0.00014
peptide microarray binding signal [3, 7]: 0.00104 ± 0.00043
peptide microarray binding signal [3, 8]: 0.001997 ± 1.8e-05
peptide microarray binding signal [4, 7]: 0.00199 ± 3.7e-05
peptide microarray binding signal [4, 8]: 0.00161 ± 4.1e-05

SGRGKGGKGLGKG [H4 1-13 S G R G Kac G G K G L G K G]
peptide microarray binding signal ([1]; peptide region: H4 1-13, peptide modifications: H4K5ac, binder concentration: 50 nM): 0.00201 ± 2.4e-05
peptide microarray binding signal ([1]; peptide region: H4 1-13, peptide modifications: H4K5ac, binder concentration: 500 nM): 0.00524 ± 0.00032
peptide microarray binding signal ([2]; peptide region: H4 1-13, peptide modifications: H4K5ac, binder concentration: 10 nM): 0.00197 ± 5.8e-05
peptide microarray binding signal ([2]; peptide region: H4 1-13, peptide modifications: H4K5ac, binder concentration: 100 nM): 0.00659 ± 0.00054
peptide microarray binding signal [3, 9]: 0.000585 ± 1.1e-05
peptide microarray binding signal [3, 10]: 0.000571 ± 1.1e-05
peptide microarray binding signal [4, 9]: 0.000302 ± 1.2e-05
peptide microarray binding signal [4, 10]: 0.000404 ± 4.4e-06

SGRGKGGKGLGKG [H4 1-13 Sph G R G K G G K G L G K G]
peptide microarray binding signal ([1]; peptide region: H4 1-13, peptide modifications: H4S1ph, binder concentration: 50 nM): 0.00608 ± 0.0013
peptide microarray binding signal ([1]; peptide region: H4 1-13, peptide modifications: H4S1ph, binder concentration: 500 nM): 0.0121 ± 0.00045
peptide microarray binding signal ([2]; peptide region: H4 1-13, peptide modifications: H4S1ph, binder concentration: 10 nM): 0.00328 ± 0.00014
peptide microarray binding signal ([2]; peptide region: H4 1-13, peptide modifications: H4S1ph, binder concentration: 100 nM): 0.0039 ± 0.00041
peptide microarray binding signal [3, 11]: 0.00111 ± 0.00012
peptide microarray binding signal [3, 12]: 0.00131 ± 2.6e-05
peptide microarray binding signal [4, 11]: 0.000362 ± 6.3e-06
peptide microarray binding signal [4, 12]: 0.00075 ± 7.9e-06

KGLGKGGAKRHRK [H4 8-19 K G L G K G G A K R H R K]
peptide microarray binding signal ([1]; peptide region: H4 8-19, binder concentration: 50 nM): 0.00495 ± 5.5e-05
peptide microarray binding signal ([1]; peptide region: H4 8-19, binder concentration: 500 nM): 0.0131 ± 0.0015
peptide microarray binding signal ([2]; peptide region: H4 8-19, binder concentration: 10 nM): 0.00466 ± 0.00021
peptide microarray binding signal ([2]; peptide region: H4 8-19, binder concentration: 100 nM): 0.0136 ± 0.0014
peptide microarray binding signal [3, 13]: 0.000793 ± 4.3e-05
peptide microarray binding signal [3, 14]: 0.00154 ± 3e-05
peptide microarray binding signal [4, 13]: 0.000529 ± 1.3e-05
peptide microarray binding signal [4, 14]: 0.0011 ± 1.1e-05

SGRGKGGKGLGKG [H4 1-13 Sph G Rme G K G G K G L G K G]
peptide microarray binding signal ([1]; peptide region: H4 1-13, peptide modifications: H4S1ph H4R3me1, binder concentration: 50 nM): 0.00467 ± 0.00075
peptide microarray binding signal ([1]; peptide region: H4 1-13, peptide modifications: H4S1ph H4R3me1, binder concentration: 500 nM): 0.0107 ± 0.00059
peptide microarray binding signal ([2]; peptide region: H4 1-13, peptide modifications: H4S1ph H4R3me1, binder concentration: 10 nM): 0.00149
peptide microarray binding signal ([2]; peptide region: H4 1-13, peptide modifications: H4S1ph H4R3me1, binder concentration: 100 nM): 0.00276 ± 6.8e-05
peptide microarray binding signal [3, 15]: 0.000132 ± 1.5e-06
peptide microarray binding signal [3, 16]: 0.000742 ± 1.3e-05
peptide microarray binding signal [4, 15]: 0.000347 ± 7e-06
peptide microarray binding signal [4, 16]: 0.000577 ± 1.2e-05

SGRGKGGKGLGKG [H4 1-13 S G Rme2s G K G G K G L G K G]
peptide microarray binding signal ([1]; peptide region: H4 1-13, peptide modifications: H4R3me2s, binder concentration: 50 nM): 0.00304 ± 5.1e-05
peptide microarray binding signal ([1]; peptide region: H4 1-13, peptide modifications: H4R3me2s, binder concentration: 500 nM): 0.0107 ± 0.0019
peptide microarray binding signal ([2]; peptide region: H4 1-13, peptide modifications: H4R3me2s, binder concentration: 10 nM): 0.00161 ± 0.00016
peptide microarray binding signal ([2]; peptide region: H4 1-13, peptide modifications: H4R3me2s, binder concentration: 100 nM): 0.00468 ± 0.0011
peptide microarray binding signal [3, 17]: 0.000227 ± 2.2e-05
peptide microarray binding signal [3, 18]: 0.00097 ± 4.3e-05
peptide microarray binding signal [4, 17]: 0.000317 ± 3.5e-05
peptide microarray binding signal [4, 18]: 0.000461

SGRGKGGKGLGKG [H4 1-13 Sph G Rcit G K G G K G L G K G]
peptide microarray binding signal ([1]; peptide region: H4 1-13, peptide modifications: H4S1ph H4R3cit, binder concentration: 50 nM): 0.00335 ± 0.00024
peptide microarray binding signal ([1]; peptide region: H4 1-13, peptide modifications: H4S1ph H4R3cit, binder concentration: 500 nM): 0.00524 ± 0.00019
peptide microarray binding signal ([2]; peptide region: H4 1-13, peptide modifications: H4S1ph H4R3cit, binder concentration: 10 nM): 0.00281 ± 4.1e-05
peptide microarray binding signal ([2]; peptide region: H4 1-13, peptide modifications: H4S1ph H4R3cit, binder concentration: 100 nM): 0.00418 ± 0.0002
peptide microarray binding signal [3, 19]: 0.000378 ± 3.9e-06
peptide microarray binding signal [3, 20]: 0.000685 ± 7.2e-06
peptide microarray binding signal [4, 19]: 0.000136
peptide microarray binding signal [4, 20]: 0.00121 ± 0.00012

SGRGKGGKGLGKG [H4 1-13 S G Rme G K G G K G L G K G]
peptide microarray binding signal ([1]; peptide region: H4 1-13, peptide modifications: H4R3me1, binder concentration: 50 nM): 0.00483 ± 0.00013
peptide microarray binding signal ([1]; peptide region: H4 1-13, peptide modifications: H4R3me1, binder concentration: 500 nM): 0.00838 ± 0.0007
peptide microarray binding signal ([2]; peptide region: H4 1-13, peptide modifications: H4R3me1, binder concentration: 10 nM): 0.00477 ± 0.00017
peptide microarray binding signal ([2]; peptide region: H4 1-13, peptide modifications: H4R3me1, binder concentration: 100 nM): 0.0127 ± 0.0019
peptide microarray binding signal [3, 21]: 0.00125 ± 0.00022
peptide microarray binding signal [3, 22]: 0.0012 ± 1.2e-05
peptide microarray binding signal [4, 21]: 0.000544 ± 6.8e-05
peptide microarray binding signal [4, 22]: 0.00115 ± 2e-05

SGRGKGGKGLGKG [H4 1-13 S G R G K G G K G L G Kac G]
peptide microarray binding signal ([1]; peptide region: H4 1-13, peptide modifications: H4K12ac, binder concentration: 50 nM): 0.00238 ± 2.8e-05
peptide microarray binding signal ([1]; peptide region: H4 1-13, peptide modifications: H4K12ac, binder concentration: 500 nM): 0.00652 ± 0.001
peptide microarray binding signal ([2]; peptide region: H4 1-13, peptide modifications: H4K12ac, binder concentration: 10 nM): 0.00251 ± 0.00023
peptide microarray binding signal ([2]; peptide region: H4 1-13, peptide modifications: H4K12ac, binder concentration: 100 nM): 0.0056 ± 0.00073
peptide microarray binding signal [3, 23]: 0.000302 ± 1.7e-05
peptide microarray binding signal [3, 24]: 0.000799 ± 3.3e-05
peptide microarray binding signal [4, 23]: 0.000121 ± 8.7e-06
peptide microarray binding signal [4, 24]: 0.000577 ± 6.2e-06
